Inhibition data for 62 compounds are collected here from ChEMBL document CHEMBL1157539, “Thousands of chemical starting points for antimalarial lead identification” (Nature, 2010).

Common to all, as to type: functional
The test system of assay [1] is Plasmodium falciparum. Briefly: GSK_TCMDC: Inhibition of Plasmodium falciparum 3D7 in whole red blood cells, using parasite LDH activity as an index of growth. Test compounds present at 2uM.
Assay [2] concerns Plasmodium falciparum. Briefly: GSK_TCMDC: Inhibition of Plasmodium falciparum Dd2 in whole red blood cells, using parasite LDH activity as an index of growth. Test compounds present at 2uM.
The test system of a further assay is HepG2. Briefly: GSK_TCMDC: Percent inhibition of human HepG2 cell line. Test compounds present at 10uM.

Regarding `COc1cc2nc(N3CCC(CNC(=O)c4ccc(-c5ccc(O)cc5)cc4)CC3)nc(N)c2cc1OC.O=C(O)C(F)(F)F`, the Inhibition amounted to 100% in the assay on Plasmodium falciparum [1], 78% in the assay on Plasmodium falciparum [2] and 34% in the assay on HepG2.
Regarding `COc1ccc(C(=O)Nc2cc(Br)c3c(c2)CNCC3)cc1Br.Cl`, the values for the Inhibition in the assay with Plasmodium falciparum [1], with Plasmodium falciparum [2] and in the assay with HepG2 were 97%, 8% and 25%, respectively.
For `Cc1nc(N)nc(N)c1-c1ccc2ccccc2c1`, in that order: 97%, 2% and 60%.
Consider `COc1ccc2nccc([C@@H](O)CN3CCC(NCc4ccc5c(n4)NCCC5)CC3)c2c1`, for which the Inhibition in the assay on Plasmodium falciparum [1] came to 100%; with Plasmodium falciparum [2], 39%; in the assay with HepG2, 21%.
On to `Cc1cccc(CN2CCCN(Cc3ccc(C(=O)Nc4ccc(Cl)cc4)cc3)CC2)c1.O=C(O)C(F)(F)F`, for which the Inhibition in the assay with Plasmodium falciparum [1] stood at 92%; in the assay with Plasmodium falciparum [2], 17%; with HepG2, 54%.
In the case of `CC(=O)Nc1cc(C(=O)Nc2cccc(-c3csc(-c4nc5ccccc5[nH]4)c3)c2)ccc1C`, the figures for the Inhibition in the assay on Plasmodium falciparum [1], with Plasmodium falciparum [2] and in the assay with HepG2 were 94%, 66% and 31%, respectively.
For `CC(=O)N1N=C(c2cccs2)Sc2c1nc(-c1ccc(Cl)cc1)n2C(C)=O`, the Inhibition in the assay on Plasmodium falciparum [1] is given as 99%; in the assay on Plasmodium falciparum [2], 93%; in the assay with HepG2, 3%.
Take `O=C(O)C(F)(F)F.O=C1CCCN1CCCNCc1cccc(-c2ccc(-c3nc4cc(C(F)(F)F)ccc4[nH]3)cc2)c1`: the Inhibition in the assay on Plasmodium falciparum [1] was determined as 100%; in the assay on Plasmodium falciparum [2], 96%; with HepG2, 15%.
Taken in the same sequence, the figures for `CC(C)NCc1ccc(-c2cccc(NC(=O)c3cccc(C#N)c3)c2)cc1.O=C(O)C(F)(F)F` were 100%, 78% and 9%.
Taken in the same sequence, the figures for `CN1CCC(c2c[nH]c3ccc(NC(=O)Nc4ccc(-c5ccncc5)cc4Cl)cc23)CC1` were 100%, 7% and 31%.
Taken in the same sequence, the figures for `COc1ccccc1CN1CCC(NC(=O)c2ccc(-c3cccc(Cl)c3)s2)CC1.O=C(O)C(F)(F)F` were 84%, 9% and 49%.
In the case of `COc1ccc(NC(=O)/C=C/c2ccc(Oc3ccccc3Cl)c([N+](=O)[O-])c2)cc1OCCN(C(C)C)C(C)C`, the Inhibition with Plasmodium falciparum [1] is reported as 99%; in the assay with Plasmodium falciparum [2], 97%; with HepG2, 31%.
For `Cc1cc2nc(-c3ccc(/C=C/C(=O)NC4CCN(Cc5ccccc5)CC4)cc3)[nH]c2cc1C`, the Inhibition in the assay on Plasmodium falciparum [1] is 98%; in the assay with Plasmodium falciparum [2], 89%; with HepG2 it was 18%.
As for `Br.CCCCCCn1c2c(c(=N)c3c1CCC3)CCCC2`, the Inhibition is 99% in the assay with Plasmodium falciparum [1], 76% with Plasmodium falciparum [2] and 31% in the assay with HepG2.
On to `Nc1nc2ccc(S(=O)(=O)Nc3ccc(C(=O)N[C@@H](CCC(=O)O)C(=O)O)c(F)c3)cc2c(=O)[nH]1`, for which the Inhibition was determined as 97% in the assay with Plasmodium falciparum [1], 16% in the assay on Plasmodium falciparum [2] and 37% in the assay with HepG2.
For `Clc1ccc(-c2ccc(CNCCCN3CCCC3)cc2)cc1`, in that order: 91%, 21% and 47%.
As to `COc1ccc2nccc(N(C)CC3(O)CCN(CCc4ccc5c(c4)OCCO5)CC3)c2n1.Cl`, the Inhibition is recorded as 100% with Plasmodium falciparum [1], 96% in the assay with Plasmodium falciparum [2] and 15% in the assay with HepG2.
For `CCOc1cc(CC)ccc1C1CCN(CCN2CCC(NC(=O)c3ccc(-c4ccc(C#N)cc4)cc3)CC2)CC1`, in that order: 100%, 71% and 32%.
On to `CCCCCC(C)C(C)c1cc(O)c2c(c1)OC(C)(C)CC2(O)c1ccccn1` (stereo unspecified), for which the results for the Inhibition in the assay with Plasmodium falciparum [1], with Plasmodium falciparum [2] and in the assay on HepG2 were 98%, 3% and 0%, respectively.
Taken in the same sequence, the figures for `Cc1nc(-c2cccc(Nc3nccc(NCC(O)c4cccc(F)c4)n3)c2)cs1` (stereo unspecified) were 98%, 59% and 39%.
Consider `CC(O)C1CCCCN1C(=O)c1ccc(-c2cccc(-c3nc4cc(F)ccc4[nH]3)c2)cc1` (stereo unspecified), for which the Inhibition was 100% in the assay with Plasmodium falciparum [1], 97% in the assay on Plasmodium falciparum [2] and 30% in the assay with HepG2.
Consider `COc1ccc(N2CCN(CCCCNC(=O)c3ccc(NC(=O)c4ccc(Cl)cc4)cc3)CC2)c(OC)c1.Cl`, for which the Inhibition with Plasmodium falciparum [1] is recorded as 97%; with Plasmodium falciparum [2] it was 22%; in the assay with HepG2 it was 25%.
For `COC(=O)c1cccc(NC(=O)NC2CCN(c3ccnc(Nc4ccc(F)cc4)n3)C2)c1` (stereo unspecified), in that order: 100%, 83% and 5%.
For `COc1ccc2nccc([C@@H](O)CN3CCC(NCCOc4ccccc4C(F)(F)F)CC3)c2c1.O=C(O)C(=O)O`, the Inhibition is recorded as 98% in the assay on Plasmodium falciparum [1], 95% in the assay on Plasmodium falciparum [2] and 2% in the assay with HepG2.
For the compound `Cc1ccc(CNC(=O)[C@H](Cc2ccccc2)Nc2cc(C)nc(Nc3ccccc3)n2)cc1.O=C(O)C(F)(F)F`, the values for the Inhibition with Plasmodium falciparum [1], in the assay with Plasmodium falciparum [2] and in the assay with HepG2 were 100%, 91% and 16%, respectively.
As to `O=C(Nc1nc2cc(S(=O)(=O)NCc3ccc(Cl)c(Cl)c3)ccc2n1CCCn1ccnc1)c1ccc(Cl)cc1.O=C(O)C(F)(F)F`, the Inhibition is 100% with Plasmodium falciparum [1], 44% with Plasmodium falciparum [2] and 0% in the assay on HepG2.
`Cc1cc(NC2CCN(CC3CCCCC3)C2)nc(Nc2ccc(Br)cc2)n1` (stereo unspecified): the Inhibition with Plasmodium falciparum [1] was determined as 100%; in the assay on Plasmodium falciparum [2], 83%; with HepG2 it was 22%.
Taken in the same sequence, the figures for `COc1ccc(CNCc2cccc(-c3cccc(-c4nc5cccc(C)c5[nH]4)c3)c2)cc1.O=C(O)C(F)(F)F` were 100%, 60% and 31%.
In the case of `COc1cc2nc(N(C)Cc3cc4c(Cl)cccc4s3)nc(N)c2cc1OC.Cl`, the Inhibition is 90% in the assay on Plasmodium falciparum [1], 27% with Plasmodium falciparum [2] and 32% in the assay with HepG2.
Taken in the same sequence, the figures for `N#CN1CC[C@H](CS(=O)(=O)c2cccc(Br)c2)C1` were 88%, 74% and 8%.
Taken in the same sequence, the figures for `O=C(NC1CC1)c1ccc2cc(C(=O)N3Cc4ccccc4C(c4ccccc4)C3)ccc2c1` (stereo unspecified) were 97%, 64% and 0%.
As to `CS(=O)(=O)CCNCc1nc(-c2ccc3ncnc(Nc4ccc(OCc5cccc(F)c5)c(Cl)c4)c3c2)cs1.Cl`, the Inhibition with Plasmodium falciparum [1] is listed as 98%; in the assay on Plasmodium falciparum [2], 34%; in the assay with HepG2 it was 8%.
For `COc1cc(F)c2ncc(Cl)c(CCN3CCC(NCc4cc5c(cn4)OCCO5)CC3)c2c1.Cl`, in that order: 89%, 57% and 2%.
Taken in the same sequence, the figures for `O=C(Cc1ccccc1)NC1(c2ccccc2)CCN(CCc2c[nH]c3ccc(F)cc23)CC1` were 87%, 62% and 29%.
Taken in the same sequence, the figures for `CC1(C)N=C(N)N=C(NOCCCCCCONC2=NC(N)=NC(C)(C)N2)N1` were 95%, 98% and 34%.
`CCOCCCn1c(=N)c(C(=O)NC(C)c2ccccc2)cc2c(=O)n3cccc(C)c3nc21` (stereo unspecified): the Inhibition in the assay on Plasmodium falciparum [1] stood at 95%; in the assay with Plasmodium falciparum [2] it was 31%; with HepG2, 24%.
For the compound `CCn1ccc2c(N3CCCCS3(=O)=O)cc(C(=O)N[C@@H](Cc3ccccc3)[C@H](O)CNC3CCCCC3)cc21`, the Inhibition was 98% in the assay on Plasmodium falciparum [1], 98% with Plasmodium falciparum [2] and 1% in the assay on HepG2.
As for `CO/C(=C\C=C\c1cc2cc(Cl)c(Cl)cc2[nH]1)C(=O)NCCCN1CCN(c2cccc(OCC(=O)Nc3ccccc3)c2)CC1`, the Inhibition in the assay with Plasmodium falciparum [1] is recorded as 100%; in the assay on Plasmodium falciparum [2] it was 81%; with HepG2, 49%.
As for `O=C(Nc1ccc(Cl)c(Cl)c1)Nc1cc(C(F)(F)F)ccc1Cl`, the Inhibition came to 100% in the assay on Plasmodium falciparum [1], 85% in the assay with Plasmodium falciparum [2] and 0% in the assay with HepG2.
Regarding `Cc1ccc(S(=O)(=O)N(C)c2ccccc2C(=O)Nc2ccccc2Oc2ccccc2)cc1`, the Inhibition is 98% in the assay on Plasmodium falciparum [1], 90% with Plasmodium falciparum [2] and 5% with HepG2.
In the case of `CCNc1cc(C)nc(Nc2ccc(NC(=O)c3ccccc3Cl)cc2)n1`, the Inhibition in the assay on Plasmodium falciparum [1] is reported as 100%; with Plasmodium falciparum [2], 52%; in the assay on HepG2, 48%.
For `O=C(Nc1ccc(Cl)cc1)c1cccc(CN2CCCN(Cc3cccc(O)c3)CC2)c1.O=C(O)C(F)(F)F`, in that order: 98%, 43% and 14%.
For `COc1cccc2c(NN=Cc3ccccc3Cl)cc(C)nc12`, in that order: 100%, 100% and 22%.
Taken in the same sequence, the figures for `Cc1ccc(NC(=O)Nc2ccc(I)c(OCCN(C)C)c2)cc1Cl` were 98%, 22% and 11%.
On to `O=C(NC(c1ccccc1)c1ccccc1)C(c1cc2ccccc2o1)N1CCN(C(c2ccccc2)c2ccccc2)CC1` (stereo unspecified), for which the Inhibition is reported as 95% in the assay on Plasmodium falciparum [1], 78% with Plasmodium falciparum [2] and 0% in the assay with HepG2.
For `CN(C)CCC1CCN(CCS(=O)(=O)c2cccc(Nc3ncc(-c4cccc(F)c4)cn3)c2)CC1`, in that order: 96%, 12% and 59%.
In the case of `COc1ccc2ncc(F)c([C@H](O)CN3CCC(NCc4ccc5c(c4)NC(=O)CS5)CC3)c2c1.Cl`, the results for the Inhibition in the assay on Plasmodium falciparum [1], in the assay on Plasmodium falciparum [2] and with HepG2 were 100%, 98% and 7%, respectively.
Taken in the same sequence, the figures for `C[C@H](NC(=O)c1cc(-c2ccc(C(C)(C)C)cc2)no1)C(=O)O.C[C@H](NC(=O)c1conc1-c1ccc(C(C)(C)C)cc1)C(=O)O` were 91%, 97% and 31%.
For `CN(C)CCNc1cc(-c2ccc3ccccc3c2)nc2ccccc12`, in that order: 100%, 58% and 24%.
Taken in the same sequence, the figures for `CN(C)Cc1cccc(-c2ccc3ccnc(N)c3c2)c1` were 99%, 74% and 21%.
Consider `CC1CCc2c(C(=O)N3CCc4ccccc4C3)csc2C1` (stereo unspecified), for which the results for the Inhibition with Plasmodium falciparum [1], in the assay with Plasmodium falciparum [2] and with HepG2 were 99%, 75% and 9%, respectively.
For `COC(=O)C(Cc1ccccc1)NC(=O)NC1CCN(c2ccnc(Nc3ccc(F)cc3)n2)C1` (stereo unspecified), in that order: 90%, 14% and 0%.
In the case of `Cc1cc(C)c2c(c1)C(=NO)CCN2`, the results for the Inhibition in the assay with Plasmodium falciparum [1], with Plasmodium falciparum [2] and in the assay with HepG2 were 94%, 2% and 2%, respectively.
With `Cc1ccc2nc(Cl)c3cc(C(=O)NCCCN4CCCC4)sc3c2c1`, the Inhibition in the assay with Plasmodium falciparum [1] was 89%; with Plasmodium falciparum [2] it was 40%; in the assay with HepG2, 26%.
For `O=C(N1CCN(c2cccc(C(F)(F)F)c2)CC1)C(Cl)(Cl)Cl`, in that order: 89%, 35% and 0%.
For `Cc1cc(NC(=O)c2cccs2)ccc1OC1CCN(Cc2ccc(F)cc2)CC1.O=C(O)C(F)(F)F`, in that order: 94%, 92% and 7%.
Taken in the same sequence, the figures for `CC(=O)N[C@H](C(=O)Nc1cccc(-c2ccc(-c3nc4cccc(C)c4[nH]3)s2)c1)C(C)C` were 93%, 29% and 33%.
As to `CCn1c(-c2nonc2N)nc2c(-c3ccc(CO)o3)ncc(OCCCN)c21.O=C(O)C(F)(F)F`, the Inhibition in the assay with Plasmodium falciparum [1] is reported as 93%; in the assay on Plasmodium falciparum [2] it was 97%; in the assay on HepG2 it was 0%.
Taken in the same sequence, the figures for `CNC(=O)c1ccc2nc(C3CC3)n(CC3CCN(S(=O)(=O)c4cccc(Cl)c4)CC3)c2c1.O=C(O)C(F)(F)F` were 100%, 100% and 0%.
`c1ccc(Oc2ccc(Nc3ccnc4cc(-c5cccc(CN6CCOCC6)c5)ccc34)cc2)cc1`: the Inhibition is recorded as 100% with Plasmodium falciparum [1], 100% in the assay with Plasmodium falciparum [2] and 14% in the assay on HepG2.
`S=C(NN=Cc1ccccn1)NC1CC2C=CC1C2` (stereo unspecified): the Inhibition in the assay on Plasmodium falciparum [1] is reported as 99%; in the assay with Plasmodium falciparum [2], 96%; in the assay on HepG2 it was 51%.
Taken in the same sequence, the figures for `COC(=O)C1=CNC=C(C(=O)OC)C1c1ccc(Cl)c([N+](=O)[O-])c1` were 93%, 79% and 0%.
